A selection: hits, their analogues and other compounds. The true share with any hit is near 3.3%.
ERb SRC1 inh: ER-beta (human) coactivator binding inhibition; TR-FRET ER-beta LBD / SRC1-Cy5 peptide binding; receptor agonist-loaded with 1 µM estradiol; AID 633; 1.3% of 86,000 active; inhibition, % at 25.6 µM; Q92731;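 active means compounds whose percent inhibition of the receptor-coactivator binding signal exceeds about 50% in the single-dose screen, limit read from the data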
Calb biofilm kill: kills Candida albicans biofilms | C. albicans biofilm + clotrimazole, Alamar Blue | inhibition, % at 6 µM | 0.14% of 85,000 active | AID 834;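 active means inhibition above 20%; inactive means inhibition below 20%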;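 further: preformed 24 hr biofilms exposed to compound for 48 hr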
ERa SRC1 inh: ER-alpha (human) coactivator binding inhibition; P03372; TR-FRET ER-alpha LBD / SRC-1 peptide, estradiol-bound; inhibition, % at 25.6 µM; 1.7% of 86,000 active; AID 629; in the data active means inhibition above about 50%
Smad3 FoxH1 inh: Smad3 (human) transcription factor binding inhibition; 0.29% of 88,000 active; TR-FRET Smad3/Dy647-FoxH1 peptide binding, europium anti-His; inhibition, % at 25 µM; AID 630;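 active means compounds that reduce the energy-transfer binding signal between the protein and its labelled peptide by more than half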
Target sequence (P84022 whole entry, looked up): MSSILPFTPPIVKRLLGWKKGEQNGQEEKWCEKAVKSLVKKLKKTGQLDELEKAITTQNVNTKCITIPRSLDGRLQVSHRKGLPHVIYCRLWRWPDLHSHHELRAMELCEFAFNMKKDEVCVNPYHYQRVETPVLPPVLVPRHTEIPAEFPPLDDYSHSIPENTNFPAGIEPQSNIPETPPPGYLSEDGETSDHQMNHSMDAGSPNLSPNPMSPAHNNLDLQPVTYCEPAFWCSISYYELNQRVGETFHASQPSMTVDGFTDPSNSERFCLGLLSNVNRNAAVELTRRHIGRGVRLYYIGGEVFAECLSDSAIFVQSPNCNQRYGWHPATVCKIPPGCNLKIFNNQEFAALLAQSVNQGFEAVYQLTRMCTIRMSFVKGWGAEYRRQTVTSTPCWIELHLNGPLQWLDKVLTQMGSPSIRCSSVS
ERa SRC1 pot: ER-alpha (human) coactivator binding potentiation; coactivator binding (% of control), % at 25.6 µM; TR-FRET ERalpha-LBD/SRC-Cy5 coactivator binding, 2 h; 100 = basal binding, no effect; 1.3% of 86,000 active; in the data active means activity above about 200%;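 further: binding measured in presence of low estradiol as agonist stimulus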
FAK inh: inhibitors of human focal adhesion kinase; 0.84% of 97,000 active; Q05397; inhibition, %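 (tested at 7 µM)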; biochemical FAK kinase activity assay; in the data active means inhibition above about 19%
A number is an active result; [ ] = dose if it differs, or a comment.

`COc1cc(C(=O)N2CCCN(c3nc4cc(C)ccc4cc3C#N)CC2)cc(OC)c1OC` gave ERb SRC1 inh inactive, Calb biofilm kill inactive, ERa SRC1 inh inactive, Smad3 FoxH1 inh inactive and ERa SRC1 pot inactive.
For O=C(CN(Cc1ccccc1F)S(=O)(=O)c1ccc(Cl)cc1)NCCCO the results were ERb SRC1 inh inactive, Calb biofilm kill inactive, ERa SRC1 inh inactive, Smad3 FoxH1 inh inactive, ERa SRC1 pot inactive and FAK inh inactive.
Screening CCOC(=O)C1=C(O)/C(=C/c2cc(OC)c(OC)c(OC)c2)SC1=Nc1ccc(OC)cc1 returned FAK inh inactive.
For Cc1csc2ncc(C(=O)NC(C)c3ccccc3)c(=O)n12 (centres undefined) the results were FAK inh inactive.
For CCC(=O)Nc1ccc(NC(=O)CSc2nnnn2-c2cccnc2)cc1C the results were FAK inh inactive.
`CC(NC(=O)c1ccccc1NC(=O)c1ccco1)c1ccccc1` (centres undefined) gave ERb SRC1 inh inactive, Calb biofilm kill inactive, ERa SRC1 inh inactive, Smad3 FoxH1 inh inactive, ERa SRC1 pot 241[fluorescence artefact?] and FAK inh inactive.
For Cc1c(Cl)cccc1NC(=O)CC1SCCNC1=O (centres undefined) the results were ERb SRC1 inh 54.0, Calb biofilm kill inactive, ERa SRC1 inh inactive, Smad3 FoxH1 inh inactive and ERa SRC1 pot inactive.
For O=C(Nc1cccc2cccc(NC(=O)c3ccco3)c12)c1ccco1 the results were ERb SRC1 inh 52, Calb biofilm kill inactive, ERa SRC1 inh inactive, Smad3 FoxH1 inh inactive, ERa SRC1 pot inactive and FAK inh inactive.
Screening COc1ccc2c(c1)c(=O)oc1cc3oc(C)c(C)c3cc12 returned ERb SRC1 inh 57, Calb biofilm kill inactive, ERa SRC1 inh 67, Smad3 FoxH1 inh inactive, ERa SRC1 pot inactive and FAK inh inactive.
`Cc1cc(C)c(S(=O)(=O)NCc2ccc3c(c2)cc(C)n3C)c(C)c1` gave ERb SRC1 inh inactive, Calb biofilm kill inactive, ERa SRC1 inh inactive, Smad3 FoxH1 inh inactive, ERa SRC1 pot 256.7[fluorescence artefact?] and FAK inh inactive.
`Cc1ccc2nc(N3CCN(S(=O)(=O)c4ccc5c(c4)OCCO5)CC3)c(C#N)cc2c1` gave ERb SRC1 inh 56[fluorescence artefact?], Calb biofilm kill inactive, ERa SRC1 inh inactive, Smad3 FoxH1 inh inactive, ERa SRC1 pot 258[fluorescence artefact?] and FAK inh inactive.
CCOc1ccccc1NC(=O)CCSc1nc2n[nH]c(C)c2c(=N)n1-c1ccccc1Cl was read as ERb SRC1 inh inactive, Calb biofilm kill inactive, ERa SRC1 inh inactive, Smad3 FoxH1 inh inactive and ERa SRC1 pot inactive.
`CN1CCCC(OC(=O)c2ccc3c(c2)OCCO3)C1` (centres undefined) gave ERb SRC1 inh 60, Calb biofilm kill inactive, ERa SRC1 inh inactive, Smad3 FoxH1 inh inactive, ERa SRC1 pot inactive and FAK inh inactive.
For COc1cccc2cc(-c3cn4ccc(C)cc4n3)c(=O)oc12 the results were ERb SRC1 inh 52.7[fluorescence artefact?], Calb biofilm kill inactive, ERa SRC1 inh 73.9, Smad3 FoxH1 inh inactive, ERa SRC1 pot inactive and FAK inh 18.9.
Screening COC(=O)c1ccc(-c2ccco2)n1Cc1ccccc1Cl returned ERb SRC1 inh inactive, Calb biofilm kill inactive, ERa SRC1 inh inactive, Smad3 FoxH1 inh inactive, ERa SRC1 pot inactive and FAK inh inactive.
`CCCCSc1c(C)c2cc3c(cc2[nH]c1=O)OCO3` gave ERb SRC1 inh inactive, Calb biofilm kill inactive, ERa SRC1 inh inactive, Smad3 FoxH1 inh inactive, ERa SRC1 pot inactive and FAK inh inactive.
`O=C(O)CSc1ncccc1[N+](=O)[O-]` gave Smad3 FoxH1 inh inactive.
CCc1ccc2nc(NC(=O)CSCc3c(C)noc3C)sc2c1 was read as ERb SRC1 inh 91[fluorescence artefact?], Calb biofilm kill inactive, ERa SRC1 inh inactive, Smad3 FoxH1 inh inactive, ERa SRC1 pot inactive and FAK inh inactive.
Screening N#Cc1ccsc1NC(=O)CSc1ncnc2ccccc12 returned ERb SRC1 inh 61, Calb biofilm kill inactive, ERa SRC1 inh 91[fluorescence artefact?], Smad3 FoxH1 inh inactive, ERa SRC1 pot inactive and FAK inh inactive.
Oc1c(Cl)cc(C(c2cc(Cl)c(O)c(Cl)c2)C(c2cc(Cl)c(O)c(Cl)c2)c2cc(Cl)c(O)c(Cl)c2)cc1Cl was read as Smad3 FoxH1 inh inactive.
For CC(C)(C)Nc1cccccc1=O the results were ERb SRC1 inh inactive, Calb biofilm kill inactive, ERa SRC1 inh inactive, Smad3 FoxH1 inh inactive, ERa SRC1 pot inactive and FAK inh inactive.
`CCN1CCN(Cc2c(O)c(Cl)cc3c(C)cc(=O)oc23)CC1` gave ERb SRC1 inh 63, Calb biofilm kill inactive, ERa SRC1 inh inactive, Smad3 FoxH1 inh inactive, ERa SRC1 pot inactive and FAK inh inactive.
For NC(=O)C/C=C/CC(N)=O the results were Smad3 FoxH1 inh inactive.
O=C(CN(Cc1ccco1)S(=O)(=O)c1ccccc1)N/N=C/c1cccc(O)c1 was read as FAK inh inactive.
For CCOC(=O)c1ccccc1NC(=O)COc1cc(=O)n(CC)c2ccccc12 the results were ERb SRC1 inh inactive, Calb biofilm kill inactive, ERa SRC1 inh inactive, Smad3 FoxH1 inh inactive, ERa SRC1 pot 277.7[fluorescence artefact?] and FAK inh inactive.
`Nn1c(SCC(=O)NC(=O)NCc2ccccc2)nnc1C1CC1` gave ERb SRC1 inh 81[fluorescence artefact?], Calb biofilm kill inactive, ERa SRC1 inh inactive, Smad3 FoxH1 inh inactive, ERa SRC1 pot inactive and FAK inh inactive.
For Oc1[nH]c2ccccc2c1C1=NCCCC1 the results were ERb SRC1 inh 92[fluorescence artefact?], Calb biofilm kill inactive, ERa SRC1 inh 82[fluorescence artefact?], Smad3 FoxH1 inh inactive, ERa SRC1 pot inactive and FAK inh inactive.
`N#Cc1c(N)nc(SCc2ccccc2)c(C#N)c1-c1ccco1` gave ERb SRC1 inh inactive, Calb biofilm kill inactive, ERa SRC1 inh inactive, Smad3 FoxH1 inh inactive, ERa SRC1 pot 213.2 and FAK inh inactive.
For O=C(c1ccc(NC2=NC3CS(=O)(=O)CC3S2)cc1)N1CCc2ccccc2C1 (centres undefined) the results were ERb SRC1 inh inactive, Calb biofilm kill 29, ERa SRC1 inh inactive, Smad3 FoxH1 inh inactive and ERa SRC1 pot inactive.
NC(=O)c1ccc([N+](=O)[O-])cc1SCc1ccccc1 was read as ERb SRC1 inh 53.3[fluorescence artefact?], Calb biofilm kill inactive, ERa SRC1 inh inactive, Smad3 FoxH1 inh inactive, ERa SRC1 pot inactive and FAK inh inactive.
CCn1c(COc2ccccc2)nnc1SCC(=O)C(C)(C)C was read as ERb SRC1 inh inactive, Calb biofilm kill inactive, ERa SRC1 inh inactive, Smad3 FoxH1 inh 59[fluorescence artefact?], ERa SRC1 pot inactive and FAK inh inactive.
COC(=O)/C(=C\Nc1ccc(Cl)cc1Cl)NC(=O)c1ccc(Cl)cc1Cl was read as ERb SRC1 inh inactive, Calb biofilm kill inactive, ERa SRC1 inh 74[fluorescence artefact?], Smad3 FoxH1 inh inactive, ERa SRC1 pot inactive and FAK inh inactive.
Screening COc1ccc(-c2ccc(C#N)c(SCC(=O)Nc3sc4c(c3C#N)CCC4)n2)cc1OC returned ERb SRC1 inh 65[fluorescence artefact?], Calb biofilm kill inactive, ERa SRC1 inh 84[fluorescence artefact?], Smad3 FoxH1 inh inactive, ERa SRC1 pot inactive and FAK inh inactive.

Screens: PubChem BioAssay, several laboratories
